The text below walks through data of PubChem BioAssay (EPA / NIEHS).

Records with an inconclusive call do not appear. Activity calls are given as the source filed them. The calls were made as follows, unless noted: active = hit-call score of the fitted dose curve at least 0.9, where 1 is the maximum; inconclusive = response in the unintended direction; inactive = score below 0.9.

In assay [1] the target is Peroxisome proliferator-activated receptor gamma (Homo sapiens) (UniProt P37231). The assay can be described thus: NVS_NR_hPPARg: NovaScreen (NVS) Nuclear Receptor Binding Assay for human Peroxisome Proliferator-activated Receptor gamma (PPARg) (AID 2283370). The method, boiled down:
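Extracted receptor protein, cell-free; compound incubated 2 h then fluorescence polarization read. Baseline: DMSO. Actives from 25 uM duplicate screen re-run across concentrations.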

Assay [2] addresses Estrogen receptor beta (Homo sapiens) (UniProt Q92731). In words: OT_ER_ERbERb_1440: Odyssey Thera (OT) 24-hour HEK293T Protein-Complementation Assay for Estrogen Receptor-beta/-beta Homodimer (AID 2283380).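 Also: fluorescence gain from ER beta LBD homodimer complementation read by laser scanning cytometry; scored as signal increase over DMSO baseline for both agonists and antagonists.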 The method, boiled down: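 HEK293T cells stably expressing human ER-beta LBD (aa 310-547) PCA homodimer pair, dosed 24 h; formaldehyde-fixed, Draq5-stained. Readout: increase in nuclear (agonist) or nuclear plus cytoplasmic (antagonist) fluorescence intensity versus DMSO, gain-of-signal fitting.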

In assay [3] the target is Estrogen receptor (Homo sapiens) (UniProt P03372). The assay can be described thus: OT_ERa_GFPERaERE_0480: Odyssey Thera (OT) 8-hour HeLa Transcription Induction Assay for Estrogen Receptor (AID 2283381; active = hit-call score of the fitted dose curve at least 0.9, where 1 is the maximum; inactive = score below 0.9). The method, boiled down:
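Cells (HeLa) receive compound; after 8 h, reporter fluorescence is imaged and quantified by high-content analysis. Gain-of-signal relative to DMSO gives the endpoint.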

Assay [4] shares this target. The assay can be described thus: OT_ERa_GFPERaERE_0120: Odyssey Thera (OT) 2-hour HeLa Transcription Induction Assay for Estrogen Receptor (AID 2283382). The essentials: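 Measures ESR1 pathway reporter gain-of-signal in HeLa cells after a 2-hour treatment, detected as fluorescent protein induction by microscopy, DMSO as baseline.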
For assay [5], the target named is human Norepinephrine Transporter (NET), SLC6A2 (gene 6530) (UniProt P23975). The assay can be described thus: NVS_TR_hNET: NovaScreen (NVS) Transporter Assay for human Norepinephrine Transporter (NET) (AID 2283377).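 Also: cell-free membrane protein extracted from CHO cells expressing human NET.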 The essentials: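 Radioligand binding to human NET in cell-free CHO-derived protein preparations, read by filter-based scintillation counting 1 hour after dosing. Loss of signal versus DMSO baseline indicated displacement; primary screening in duplicate at 25 uM, actives then titrated.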

Assay [6] deals with Agonist Androgen Response Element (ARE), AR (gene 367) (UniProt P10275). The assay can be described thus: OT_AR_ARELUC_AG_1440: Odyssey Thera (OT) 24-hour CHO-K1 Luciferase Assay for Agonist Androgen Response Element (ARE) (AID 2283379). The essentials: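 Seed CHO-K1 cells; dose compounds for 24 h; add D-luciferin plus ATP in PBS; read luminescence. Signal increase relative to vehicle defines agonist activity, with at least 3 replicate wells per sample.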

Assay [7] has as its system guinea pig Dopamine Transporter (DAT), gene 100714898. The assay can be described thus: NVS_TR_gDAT: NovaScreen (NVS) Transporter Assay for guinea pig Dopamine Transporter (DAT) (AID 2283369).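 Also: active compounds lower bound radioligand signal relative to DMSO.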 The essentials: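 Primary pass: duplicate wells at 25 uM, threshold e.g. 30% inhibition. Follow-up: singleton concentration-response, highest 50 uM. Radioligand binding on guinea pig striatal membranes, 2 h, filtration scintillation detection.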

In assay [8] the target is human Dopamine Transporter (DAT), SLC6A3 (gene 6531) (UniProt Q01959). In words: NVS_TR_hDAT: NovaScreen (NVS) Transporter Assay for human Dopamine Transporter (DAT) (AID 2283374).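 Also: activity means loss of bound radioligand signal relative to DMSO.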 The method, boiled down:
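Cell-free radioligand binding to extracted human DAT protein, read 1 h after dosing by filter-based scintillation counting. Loss of specific binding scored against DMSO baseline; primary screen in duplicate at 25 uM, actives then run in concentration series.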

Peroxisome proliferator-activated receptor gamma (Homo sapiens), sequence (P37231 whole entry, looked up): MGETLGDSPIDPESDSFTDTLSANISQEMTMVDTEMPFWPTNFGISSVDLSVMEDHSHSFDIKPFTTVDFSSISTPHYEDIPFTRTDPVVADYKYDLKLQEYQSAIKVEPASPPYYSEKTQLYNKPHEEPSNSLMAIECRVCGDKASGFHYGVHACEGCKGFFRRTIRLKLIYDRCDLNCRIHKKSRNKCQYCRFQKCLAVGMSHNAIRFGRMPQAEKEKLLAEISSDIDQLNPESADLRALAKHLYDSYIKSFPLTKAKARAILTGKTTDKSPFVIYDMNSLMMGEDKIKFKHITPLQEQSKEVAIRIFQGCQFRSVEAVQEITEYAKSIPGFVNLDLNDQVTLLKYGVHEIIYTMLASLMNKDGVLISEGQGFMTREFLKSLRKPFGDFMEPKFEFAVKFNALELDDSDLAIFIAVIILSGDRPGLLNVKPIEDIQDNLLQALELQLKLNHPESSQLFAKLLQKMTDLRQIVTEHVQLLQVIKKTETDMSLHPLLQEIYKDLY
Estrogen receptor (Homo sapiens), sequence (P03372 whole entry, looked up): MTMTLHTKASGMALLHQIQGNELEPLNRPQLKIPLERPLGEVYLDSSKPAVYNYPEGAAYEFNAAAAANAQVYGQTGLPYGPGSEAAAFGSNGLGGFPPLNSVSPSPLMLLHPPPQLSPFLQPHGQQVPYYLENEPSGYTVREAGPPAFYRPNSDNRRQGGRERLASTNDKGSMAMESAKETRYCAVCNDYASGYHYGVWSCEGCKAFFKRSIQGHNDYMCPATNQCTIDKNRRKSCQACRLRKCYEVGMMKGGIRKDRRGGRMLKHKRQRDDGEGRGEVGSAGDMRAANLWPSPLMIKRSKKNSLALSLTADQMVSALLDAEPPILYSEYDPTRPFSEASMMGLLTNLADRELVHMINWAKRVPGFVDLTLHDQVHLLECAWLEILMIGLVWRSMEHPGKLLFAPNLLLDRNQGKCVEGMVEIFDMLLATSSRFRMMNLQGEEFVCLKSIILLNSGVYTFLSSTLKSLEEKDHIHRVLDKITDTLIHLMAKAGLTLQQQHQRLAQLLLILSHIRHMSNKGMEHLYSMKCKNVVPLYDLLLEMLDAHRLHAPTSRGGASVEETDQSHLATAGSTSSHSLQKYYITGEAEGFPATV
Estrogen receptor beta (Homo sapiens), sequence (Q92731 whole entry, looked up, the tested form may be a part): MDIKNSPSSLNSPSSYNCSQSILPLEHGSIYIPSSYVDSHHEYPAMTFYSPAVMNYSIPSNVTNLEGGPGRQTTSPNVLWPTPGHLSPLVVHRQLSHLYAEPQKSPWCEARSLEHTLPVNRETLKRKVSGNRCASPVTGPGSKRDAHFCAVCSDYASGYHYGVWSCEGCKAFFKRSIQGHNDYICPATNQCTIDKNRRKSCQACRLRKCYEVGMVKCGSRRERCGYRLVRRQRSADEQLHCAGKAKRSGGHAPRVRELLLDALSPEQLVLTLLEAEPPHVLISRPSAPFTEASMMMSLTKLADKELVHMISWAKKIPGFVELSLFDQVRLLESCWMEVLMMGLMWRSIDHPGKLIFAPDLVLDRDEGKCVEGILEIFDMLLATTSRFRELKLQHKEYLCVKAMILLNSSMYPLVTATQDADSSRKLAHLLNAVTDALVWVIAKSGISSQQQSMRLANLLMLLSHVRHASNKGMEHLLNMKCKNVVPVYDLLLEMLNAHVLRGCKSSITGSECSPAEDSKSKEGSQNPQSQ
Agonist Androgen Response Element (ARE), AR (gene 367), sequence (P10275 whole entry, looked up): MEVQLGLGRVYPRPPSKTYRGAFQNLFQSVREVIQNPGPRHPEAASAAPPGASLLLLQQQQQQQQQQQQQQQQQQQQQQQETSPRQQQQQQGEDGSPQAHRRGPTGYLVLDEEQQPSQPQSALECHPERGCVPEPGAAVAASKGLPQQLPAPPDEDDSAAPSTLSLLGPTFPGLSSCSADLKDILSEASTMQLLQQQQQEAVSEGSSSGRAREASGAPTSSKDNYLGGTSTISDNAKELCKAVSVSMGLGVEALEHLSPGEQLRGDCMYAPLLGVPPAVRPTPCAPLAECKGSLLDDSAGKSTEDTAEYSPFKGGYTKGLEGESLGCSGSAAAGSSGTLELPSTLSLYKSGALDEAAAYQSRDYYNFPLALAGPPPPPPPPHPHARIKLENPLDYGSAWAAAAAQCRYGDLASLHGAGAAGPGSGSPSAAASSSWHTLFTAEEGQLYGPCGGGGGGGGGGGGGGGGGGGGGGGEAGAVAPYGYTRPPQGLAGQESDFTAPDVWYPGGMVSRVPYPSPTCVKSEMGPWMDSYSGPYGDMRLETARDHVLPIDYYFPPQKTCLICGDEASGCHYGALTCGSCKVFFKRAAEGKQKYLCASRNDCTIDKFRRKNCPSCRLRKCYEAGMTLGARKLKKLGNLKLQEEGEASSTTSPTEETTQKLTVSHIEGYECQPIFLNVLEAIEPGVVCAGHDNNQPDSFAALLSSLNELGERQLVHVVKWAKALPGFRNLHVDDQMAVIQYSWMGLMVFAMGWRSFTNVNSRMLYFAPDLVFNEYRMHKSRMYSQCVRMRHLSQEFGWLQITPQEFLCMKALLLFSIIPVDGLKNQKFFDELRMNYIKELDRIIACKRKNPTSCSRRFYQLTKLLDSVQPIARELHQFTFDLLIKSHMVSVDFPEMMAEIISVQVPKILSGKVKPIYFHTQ
human Norepinephrine Transporter (NET), SLC6A2 (gene 6530), sequence (P23975 whole entry, looked up): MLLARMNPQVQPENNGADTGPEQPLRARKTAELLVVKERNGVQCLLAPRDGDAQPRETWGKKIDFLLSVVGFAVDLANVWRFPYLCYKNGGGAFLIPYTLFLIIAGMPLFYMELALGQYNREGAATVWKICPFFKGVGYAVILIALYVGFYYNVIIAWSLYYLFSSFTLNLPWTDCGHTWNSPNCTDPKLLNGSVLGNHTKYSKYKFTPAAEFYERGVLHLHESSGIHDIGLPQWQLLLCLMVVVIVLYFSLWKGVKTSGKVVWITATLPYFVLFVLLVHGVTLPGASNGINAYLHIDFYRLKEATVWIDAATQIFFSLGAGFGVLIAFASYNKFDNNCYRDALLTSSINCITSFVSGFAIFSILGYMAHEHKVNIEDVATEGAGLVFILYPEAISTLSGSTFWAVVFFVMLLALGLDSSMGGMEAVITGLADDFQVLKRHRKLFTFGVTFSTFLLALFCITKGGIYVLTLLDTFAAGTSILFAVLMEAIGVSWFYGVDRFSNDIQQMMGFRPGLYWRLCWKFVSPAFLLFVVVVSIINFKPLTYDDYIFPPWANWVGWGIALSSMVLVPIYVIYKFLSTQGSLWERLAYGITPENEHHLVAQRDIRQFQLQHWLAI
human Dopamine Transporter (DAT), SLC6A3 (gene 6531), sequence (Q01959 whole entry, looked up): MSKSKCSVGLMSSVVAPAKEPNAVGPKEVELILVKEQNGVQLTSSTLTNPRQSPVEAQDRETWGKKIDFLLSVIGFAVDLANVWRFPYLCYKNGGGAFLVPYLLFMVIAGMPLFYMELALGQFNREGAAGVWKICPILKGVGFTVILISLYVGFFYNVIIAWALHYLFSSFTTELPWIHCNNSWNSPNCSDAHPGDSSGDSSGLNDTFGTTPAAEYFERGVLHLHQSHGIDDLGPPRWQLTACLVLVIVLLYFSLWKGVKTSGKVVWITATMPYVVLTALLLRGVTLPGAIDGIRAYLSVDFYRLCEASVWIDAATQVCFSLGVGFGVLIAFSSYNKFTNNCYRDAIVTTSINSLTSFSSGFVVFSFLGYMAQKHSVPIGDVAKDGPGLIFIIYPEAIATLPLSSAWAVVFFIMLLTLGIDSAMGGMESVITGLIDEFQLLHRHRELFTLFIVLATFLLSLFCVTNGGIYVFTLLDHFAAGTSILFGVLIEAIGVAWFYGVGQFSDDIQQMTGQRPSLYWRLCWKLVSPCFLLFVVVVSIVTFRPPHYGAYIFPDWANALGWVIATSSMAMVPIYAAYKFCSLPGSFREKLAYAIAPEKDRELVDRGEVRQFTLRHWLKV

As for `NC(=O)c1cccnc1`, the call in assay [1], in assay [2] and in assay [3] was inactive.

Take `CC(=O)Oc1c(C)c(C)c2c(c1C)CC[C@@](C)(CCC[C@H](C)CCC[C@H](C)CCCC(C)C)O2`: the call in assay [1], in assay [3] and in assay [4] was inactive.

As to `O=C(O)CS`, the compound was classed as inactive in assay [1] and in assay [2].

Turning to `Cc1cc(O)c(C)c(C)c1O`, the compound was classed as inactive in assay [5].

For `COc1cc(OC)c2ccc(=O)oc2c1`, the result in assay [1], in assay [6], in assay [2] and in assay [3] was inactive.

With `CC(C)CCCC(C)(C)O`, the call in assay [1], in assay [2], in assay [3] and in assay [4] was inactive.

As a reminder, the AC50 is the concentration giving half of the maximal activity seen. With `CC(C)(O)CCc1ccccc1`, the AC50 in assay [7] is 25 µM (active). For the same compound, the outcome in assay [8] was inactive.

On to `CC1=CCC(C(C)(C)O)CC1` (stereo unspecified), for which the outcome in assay [1], in assay [6] and in assay [3] was inactive.

For `CN1CCc2cccc3c2[C@H]1Cc1ccc(O)c(O)c1-3`, the result in assay [1] and in assay [2] was inactive.

Take `CNC(=C[N+](=O)[O-])NCCSCc1ccc(CN(C)C)o1`: the compound was classed as inactive in assay [1], in assay [2], in assay [3] and in assay [4].

As for `O=C1OC2(c3ccc(O)cc3Oc3cc(O)ccc32)c2ccccc21`, the outcome in assay [5], in assay [2], in assay [3] and in assay [4] was inactive.

On to `CCCCCCCCCCCCN1CCOCC1`, for which the compound was classed as inactive in assay [1], in assay [2] and in assay [3].

As to `CCCO[Si](OCCC)(OCCC)OCCC`, the compound was called inactive in assay [1], in assay [2] and in assay [4].

Take `CCCCCC1CCC(=O)O1` (stereo unspecified): the call in assay [1], in assay [2], in assay [3] and in assay [4] was inactive.

With `[O-]/[N+](=N\O)c1ccccc1`, the compound was classed as inactive in assay [1], in assay [2], in assay [3] and in assay [4].

With `CCCCCCCCCCO[C@@H]1O[C@H](CO)[C@@H](O)[C@H](O)[C@H]1O`, the compound was called inactive in assay [1] and in assay [2].

On to `CC(=O)Nc1cc(S(=O)(=O)O)cc2cc(S(=O)(=O)O)c(N=Nc3ccccc3)c(O)c12`, for which the outcome in assay [1], in assay [2] and in assay [4] was inactive.
